Experimental data published in PubChem BioAssay (NCATS).
Results filed as inconclusive are left out. Calls of active or inactive are those of the source. The call rests on the fitted dose curve.

Each compound was assayed against Retinoic acid receptor RXR-alpha (Homo sapiens) (UniProt P19793) (assay: qHTS assay for small molecule agonists of retinoid X receptor alpha signaling (AID 588544;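 further: 0% = DMSO basal wells and 100% = reference agonist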)). Conditions: HEK293T RXRa-UAS-bla, beta-lactamase reporter, 18 h; series mostly up to 76.7 µM; activation: at the top concentration.
Chain of Retinoic acid receptor RXR-alpha (Homo sapiens) (P19793 whole entry, looked up): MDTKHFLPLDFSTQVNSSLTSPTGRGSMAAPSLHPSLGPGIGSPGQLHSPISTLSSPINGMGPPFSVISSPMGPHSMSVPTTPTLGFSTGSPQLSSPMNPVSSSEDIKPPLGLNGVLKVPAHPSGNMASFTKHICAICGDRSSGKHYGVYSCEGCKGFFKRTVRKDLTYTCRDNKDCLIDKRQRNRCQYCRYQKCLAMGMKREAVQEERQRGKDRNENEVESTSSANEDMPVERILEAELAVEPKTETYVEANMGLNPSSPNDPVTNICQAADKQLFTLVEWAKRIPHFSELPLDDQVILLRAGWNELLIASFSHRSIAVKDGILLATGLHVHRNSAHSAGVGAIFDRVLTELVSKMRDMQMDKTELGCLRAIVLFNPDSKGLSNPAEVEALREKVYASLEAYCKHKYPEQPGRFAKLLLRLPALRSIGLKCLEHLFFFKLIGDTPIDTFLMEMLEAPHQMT

Row | SMILES | activation | Potency
1 | CCOP(=O)(OCC)Oc1ccc([N+](=O)[O-])cc1 | -15.4% (inactive) | 
2 | CC1(C)CCC(Cc2ccc(Cl)cc2)C1(O)Cn1cncn1 (stereo not drawn) | -27% (inactive) | 
3 | c1ccccc1 |  | inactive
